Screens deposited in PubChem by several laboratories.
CCHF vOTU inh: blocks the CCHF virus ovarian tumor domain protease. 370,000 compounds, 0.55% hits. CCHFV vOTU protease, Pep-AMC fluorescence. inhibition, % at 11.5 µM; also: 0% = vehicle wells with enzyme and 100% = no enzyme wells
FBA Mtb inh: inhibitors of M. tuberculosis fructose-bisphosphate aldolase; P9WQA3; purified M. tuberculosis FBA, fluorescence read-out; inhibition, % at 1 µM; 360,000 compounds, 2.3% hits; in the data active = inhibition above about 27%;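 also: 0% = vehicle and 100% = reference inhibitor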
Target sequence (P9WQA3 whole entry, looked up): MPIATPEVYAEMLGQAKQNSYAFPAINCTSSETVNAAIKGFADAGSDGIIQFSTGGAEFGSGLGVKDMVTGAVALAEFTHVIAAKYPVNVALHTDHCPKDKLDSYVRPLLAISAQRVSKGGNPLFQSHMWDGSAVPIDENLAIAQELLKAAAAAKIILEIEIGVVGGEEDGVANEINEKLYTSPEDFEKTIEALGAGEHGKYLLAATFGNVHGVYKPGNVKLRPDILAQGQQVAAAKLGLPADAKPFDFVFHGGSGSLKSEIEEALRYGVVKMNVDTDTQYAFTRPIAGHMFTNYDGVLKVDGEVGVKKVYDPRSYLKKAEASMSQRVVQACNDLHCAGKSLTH
RecA splice inh: blocks M. tuberculosis RecA intein splicing; AID 2221; inhibition, % (concentration not given with the values); cell-free RecA intein splicing, fluorescence; 290,000 compounds, 0.75% hits; P9WHJ3; in the data active = inhibition above about 30%; inconclusive = no clear call, values can overlap the other calls;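 also: 0% = vehicle wells and 100% = reference inhibitor control wells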
Mtb betalactam: beta-lactam sensitization of Mtb H37Rv | M. tuberculosis H37Rv growth with meropenem, percent inhibition | inhibition, % at 25 µM | 330,000 compounds, 0.27% hits | AID 434955; call rule not given here;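 also: growth measured after seven days incubation then overnight dye step; 0% = bacteria only wells and 100% = bacteria with antibiotic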
GDH-TPI counter: counter-screen for M. tuberculosis FBA inhibitors: GDH-TPI coupled enzymes; GDH-TPI coupled enzyme counterscreen, NADH absorbance; inhibition, % at 4.8 µM; 360,000 compounds, 1.2% hits; AID 588335;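 also: 0% = DMSO wells and 100% = wells lacking the enzyme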
Active calls of the source: *. Hits are enriched below; roughly 4.2% of the tested compounds scored in any of these assays. Rule as the data show it, unless noted: active = inhibition above about 30%; inactive = the rest.

For CC(=C/c1ccco1)/C=N/NC(=O)Cc1cccn1C the results were CCHF vOTU inh 6.2, FBA Mtb inh -1.3, RecA splice inh 5.0, Mtb betalactam 1.7 and GDH-TPI counter 24.5.
Screening O=C(OCc1cn(Cc2ccc(Cl)cc2)nn1)N1CCCC1 returned CCHF vOTU inh -3.5.
Screening NC(=O)COc1ccc2cc(-c3ccc(F)cc3)c(=O)oc2c1 returned CCHF vOTU inh -251.4, FBA Mtb inh active, Mtb betalactam 2.6 and GDH-TPI counter 17.9.
COc1nc(NC(C)C)nc(N(C#N)CN2C(=O)c3ccccc3S2(=O)=O)n1 was read as CCHF vOTU inh -11.9, FBA Mtb inh 6.7, RecA splice inh 60.9*, Mtb betalactam 4.3 and GDH-TPI counter 9.2.
For CCOC(=O)N1CCN(c2c(N3CCN(C(=O)OCC)CC3)c(=O)c2=O)CC1 the results were CCHF vOTU inh 5.7, FBA Mtb inh -3.0, RecA splice inh 1.6, Mtb betalactam -7.1 and GDH-TPI counter 5.3.
For Cc1cccc(-c2nnc(SCc3cccc4ccccc34)n2-c2ccc(Cl)cc2)c1 the results were CCHF vOTU inh 7.0.
`CCN(CC)c1ccc(C=Nc2ccc(C#N)cc2)c(O)c1` gave CCHF vOTU inh 17.0, FBA Mtb inh -1.5, RecA splice inh -1.9, Mtb betalactam 27.3 and GDH-TPI counter 44.7*.
Screening Cc1c(C)c2cc(Cl)c(O)c(CN(C)C)c2oc1=O returned CCHF vOTU inh -304.4, FBA Mtb inh active, RecA splice inh -256.8, Mtb betalactam -4.9 and GDH-TPI counter 14.7.
`Cc1ccc2c(CN3CCCCC3)cc(=O)oc2c1` gave CCHF vOTU inh 7.8, FBA Mtb inh 2.8, RecA splice inh 1.0, Mtb betalactam 2.8 and GDH-TPI counter 6.0.
Screening CCc1cc(=O)oc2c3c(cc(OCC(=O)N[C@H](C(=O)O)[C@H](C)CC)c12)OC(C)(C)CC3 returned CCHF vOTU inh -202.1, FBA Mtb inh active, RecA splice inh -1.4, Mtb betalactam -4.0 and GDH-TPI counter 16.7.
CN(C)CCCN(C(=O)c1ccc([N+](=O)[O-])o1)c1nc2cc3c(cc2s1)OCO3 was read as CCHF vOTU inh 51.4*, FBA Mtb inh 1.1, RecA splice inh -14.0, Mtb betalactam 5.5 and GDH-TPI counter 5.6.
Screening CCOC(=O)C(=CNc1ccc(C#N)cc1)C(=O)OCC returned CCHF vOTU inh 18.5, FBA Mtb inh -2.9, RecA splice inh 0.4, Mtb betalactam -5.0 and GDH-TPI counter 23.2.
Cc1ccc(-n2c(Cc3cccs3)nnc2SCC(=O)Nc2ccccc2-c2ccccc2)cc1 was read as CCHF vOTU inh 6.6.
`Cn1cccc1/C=N/NC(=O)C(O)c1ccccc1` (stereo not given) gave CCHF vOTU inh -3.7, FBA Mtb inh -2.9, RecA splice inh -1.5, Mtb betalactam -3.0 and GDH-TPI counter 30.6*.
`CC(=O)Oc1ccc2ccc(=O)oc2c1` gave CCHF vOTU inh -286.4, FBA Mtb inh active, RecA splice inh -72.8, Mtb betalactam -1.1 and GDH-TPI counter 9.0.
COCCNC(=O)[C@]1(C#N)CC(=O)N(C)[C@@H]1c1ccccc1 was read as CCHF vOTU inh 0.6.
For O=C(O)CC(NNC(=O)c1ccccc1)C(=O)Nc1ccc([N+](=O)[O-])cc1 (stereo not given) the results were CCHF vOTU inh -0.4, FBA Mtb inh 6.1, RecA splice inh 2.1, Mtb betalactam -8.0 and GDH-TPI counter 31.4*.
Screening CN(C)c1ccc(C2N3CC4(C)CN2CC(C)(C3)C4O)cc1 (stereo not given) returned CCHF vOTU inh 4.9, FBA Mtb inh 3.7, RecA splice inh -0.2, Mtb betalactam -1.3 and GDH-TPI counter 42.3*.
For COc1ccc(NC(=O)c2sc3nc(N4CCOCC4)c4c(c3c2N)CC(C)(C)OC4)cc1 the results were CCHF vOTU inh -1.0, FBA Mtb inh -1.1, RecA splice inh -3.6, Mtb betalactam 4.4 and GDH-TPI counter 0.0.
For C=CCOC(=O)COc1ccc2c(C)c(CC)c(=O)oc2c1 the results were CCHF vOTU inh -33.8, FBA Mtb inh 64.2*, RecA splice inh -1.6, Mtb betalactam 98.5 and GDH-TPI counter -1.9.
Screening COc1ccc(-c2ccc(C#N)c(SCC(=O)OCc3ccccc3)n2)cc1OC returned CCHF vOTU inh -48.3, FBA Mtb inh active, RecA splice inh -2.2, Mtb betalactam 98.8 and GDH-TPI counter 22.5.
`Cc1nn(-c2ccccc2)c2c1C(c1ccc([N+](=O)[O-])cc1)C(C#N)=C(N)O2` (stereo not given) gave CCHF vOTU inh 5.6, FBA Mtb inh 1.1, RecA splice inh -2.4, Mtb betalactam -0.9 and GDH-TPI counter 9.0.
Screening Cc1c(CN2CCCCC2C)c(=O)n(-c2ccccc2)n1C (stereo not given) returned CCHF vOTU inh -12.1, FBA Mtb inh 1.9, RecA splice inh 1.6, Mtb betalactam -5.4 and GDH-TPI counter 0.5.
For Nc1ccc(O)c(-c2nc3ccccc3s2)c1 the results were CCHF vOTU inh 7.7, FBA Mtb inh 4.2, RecA splice inh -12.5, Mtb betalactam -6.0 and GDH-TPI counter 22.8.
CCOc1ccc2nc(NC(=O)c3ccc(C)o3)sc2c1 was read as CCHF vOTU inh -9.8, FBA Mtb inh 5.7, RecA splice inh 0.2, Mtb betalactam 6.8 and GDH-TPI counter 49.0*.
`CC(/C=N/n1c(-c2n[nH]c3c2CCC3)n[nH]c1=S)=C\c1ccco1` gave CCHF vOTU inh 10.5, FBA Mtb inh 0.9, RecA splice inh 4.4, Mtb betalactam -1.0 and GDH-TPI counter 44.8*.
`CNc1cncc(-c2cccc(C(=O)NC3CC3)c2)n1` gave CCHF vOTU inh -297.3, FBA Mtb inh active and GDH-TPI counter 22.6.
`Cc1ccc(S(=O)(=O)N2CCC(C(=O)OCC(=O)N3CCCC(C)C3)CC2)cc1C` (stereo not given) gave CCHF vOTU inh 4.0, FBA Mtb inh -0.5, RecA splice inh 2.2, Mtb betalactam 2.1 and GDH-TPI counter 3.8.
Screening N#C/C(=C/c1cccs1)c1nc2ccccc2[nH]1 returned CCHF vOTU inh 13.6, FBA Mtb inh 3.8, RecA splice inh -0.8, Mtb betalactam 4.2 and GDH-TPI counter 19.2.
CCCCCCSc1cccc(-c2nc3ccc(C)cn3c2NCc2ccccc2)c1 was read as CCHF vOTU inh 0.2, FBA Mtb inh 35.8*, RecA splice inh -0.5, Mtb betalactam 4.6 and GDH-TPI counter 9.2.
`CCOc1ccc2[nH]c3nc(SCC(=O)OC(C)C)nnc3c2c1` gave CCHF vOTU inh -9.3, FBA Mtb inh -1.3, RecA splice inh -1.5, Mtb betalactam -4.9 and GDH-TPI counter 5.6.
COc1ccc(/C=N/NC(=O)c2cccnc2)cc1 was read as CCHF vOTU inh 2.6, FBA Mtb inh -1.0, RecA splice inh -2.7, Mtb betalactam -0.3 and GDH-TPI counter 14.0.
`Nc1cc2sc(-c3ccc(C(=O)O)cc3)nc2cc1Cl` gave CCHF vOTU inh -263.4, FBA Mtb inh 138.6*, RecA splice inh inactive, Mtb betalactam 3.0 and GDH-TPI counter 25.6.
Screening Cc1ccc(NC(=O)C(=O)NCc2ccc(/C=C(/C#N)C(=O)NCc3cccnc3)o2)cc1 returned CCHF vOTU inh 5.9, FBA Mtb inh -0.1, RecA splice inh -0.7, Mtb betalactam 6.2 and GDH-TPI counter 32.1*.
Screening NC(=O)COc1ccc2cc(-c3ccccc3)c(=O)oc2c1 returned CCHF vOTU inh -370.9, FBA Mtb inh active, RecA splice inh -5.9, Mtb betalactam 82.8 and GDH-TPI counter 30.8*.
`O=C(Nc1ccccc1)OC1CC2CC1[C@H]1CCCCN1[C@H]2Cc1ccccc1` (stereo not given in full) gave CCHF vOTU inh -3.0.
For COC(=O)c1ccccc1N/C=C1\CCc2c(c(C)nn2-c2ccccn2)C1=O the results were CCHF vOTU inh 0.3, FBA Mtb inh 8.7, RecA splice inh -18.8, Mtb betalactam 14.5 and GDH-TPI counter 32.3*.
